Reference: PubChem BioAssay (EPA / NIEHS)
“And” between values parts separate entries of the source, which are not always exact repeats. Identical values can stand only once. Results filed as inconclusive are left out. The source holds several records for some structures; these can differ, active in one and inactive in another. The source made the active and inactive calls. How the source made its calls, unless noted: active means hit-call score of the fitted dose curve at least 0.9, where 1 is the maximum; inactive means score below 0.9.

Tests used:
[1] = molecular target: Glucocorticoid receptor (Homo sapiens) (UniProt P04150); test: ATG_GR_TRANS: Attagene TRANS-FACTORIAL HepG2 Assay for human Glucocorticoid Receptor (GR) (AID 2282978; active means hit-call score of the fitted dose curve at least 0.9, where 1 is the maximum;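 further: activators score as hits since higher reporter transcript over DMSO is fitted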); conditions: HepG2 Attagene TRANS GR reporter, mRNA transcription
Procedure, shortened: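 Transiently transfected HepG2 cells express chimeric NR-GAL4 proteins acting on GAL4-UAS reporter units. Compounds are applied for 24 h. mRNA induction over DMSO is measured by capillary electrophoresis.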

[2] = molecular target: Bile acid receptor (Homo sapiens) (UniProt Q96RI1); test: ATG_FXR_TRANS: Attagene TRANS-FACTORIAL HepG2 Assay for Farnesoid X Receptor (FXR) (AID 2282979; active means hit-call score of the fitted dose curve at least 0.9, where 1 is the maximum;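 further: hits raise reporter mRNA above DMSO so AC50 marks FXR activation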); conditions: HepG2 Attagene TRANS FXR-GAL4 reporter transcription
Procedure, shortened: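 After 24 h chemical treatment of transfected HepG2 cells, GAL4-UAS reporter transcripts driven by an exogenous FXR-GAL4 fusion were measured by RT-PCR and capillary electrophoresis. Increases over DMSO were fitted.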

[3] = molecular target: Hepatocyte nuclear factor 4-alpha (Homo sapiens) (UniProt P41235); test: ATG_HNF4a_TRANS: Attagene TRANS-FACTORIAL HepG2 Assay for human Hepatocyte Nuclear Factor 4 alpha (HNF4a) (AID 2282982; active means hit-call score of the fitted dose curve at least 0.9, where 1 is the maximum); conditions: HepG2 HNF4a transactivation reporter, mRNA readout
Procedure, shortened: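 Readout is fluorescent reporter-transcript fragments resolved by capillary electrophoresis after RT-PCR from HepG2 cells dosed for 24 h. Cells carried transfected GAL4-UAS reporter constructs measuring exogenous NR-GAL4 chimera activity; DMSO served as baseline.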

[4] = molecular target: Nuclear receptor subfamily 4 group A member 2 (Homo sapiens) (UniProt P43354); test: ATG_NURR1_TRANS: Attagene TRANS-FACTORIAL HepG2 Assay for human Nuclear Receptor Related Protein 1 (NURR1) (AID 2282985; active means hit-call score of the fitted dose curve at least 0.9, where 1 is the maximum); conditions: HepG2 Attagene TRANS reporter, mRNA readout
Procedure, shortened: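 Transient transfection of HepG2, human liver cells, with multiple GAL4-UAS reporter transcription units. Cells dosed 24 h, RNA isolated, reverse-transcribed, PCR-amplified, FAM-labelled, HpaI-digested, sized by capillary electrophoresis. DMSO served as negative control.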

[5] = molecular target: Transcriptional activator Myb (Homo sapiens) (UniProt P10242); test: ATG_Myb_CIS: Attagene CIS-FACTORIAL HepG2 Assay for human Myeloblastosis (Myb) Proto-Oncogene Transcription Factor (AID 2282986); conditions: HepG2 Attagene CIS-FACTORIAL Myb reporter transcription; actives raise or lower the signal
Procedure, shortened: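 Using HepG2 liver cells bearing transiently transfected cis-promoter reporter constructs, the assay measures induction or loss of reporter mRNA after 24 hours of dosing. Detection used fluorescently labeled RT-PCR products separated by capillary electrophoresis.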

[6] = molecular target: Nuclear respiratory factor 1 (Homo sapiens) (UniProt Q16656); test: ATG_NRF1_CIS: Attagene CIS-FACTORIAL HepG2 Assay for human Nuclear Respiratory Factor 1 (NRF1) Orphan Gene (AID 2282987); conditions: HepG2 NRF1 cis-element reporter, Attagene multiplex; actives raise or lower the signal
Procedure, shortened: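 Reporter mRNA induction or loss in HepG2 cells after 24 h dosing; cis-regulated reporter constructs report endogenous transcription-factor activity. Quantified by RT-PCR/capillary electrophoresis fluorescence, DMSO-referenced.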

[7] = ATG_NFI_CIS: Attagene CIS-FACTORIAL HepG2 Assay for human Nuclear Factor I (NFI) (AID 2282989); conditions: HepG2 cis-regulatory reporter, NFI response element transcription; actives raise or lower the signal
Procedure, shortened: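 Endogenous TF activity in HepG2 cells transiently transfected with cis-element-driven multiplexed reporter units, read 24 h after dosing. Reporter mRNA quantified by RT-PCR, 6-FAM labelling, HpaI digestion and capillary electrophoresis; bidirectional fit versus DMSO.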

[8] = molecular target: Myc proto-oncogene protein (Homo sapiens) (UniProt P01106); test: ATG_Myc_CIS: Attagene CIS-FACTORIAL HepG2 Assay for human Myelocytomatosis (Myc) Proto-Oncogene Transcription Factor (AID 2282990); conditions: HepG2, Attagene cis-reporter transcription factor activity; actives raise or lower the signal
Procedure, shortened: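 HepG2, transient MRTU transfection (cis promoters, endogenous TFs); 24 h dosing; TriZol RNA → oligo(dT) RT → PCR → 6-FAM primer extension → HpaI cut → CE. Bidirectional fit vs DMSO.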

[9] = ATG_NF_kB_CIS: Attagene CIS-FACTORIAL HepG2 Assay for human Nuclear Factor Kappa B (NF-kB) (AID 2282991); conditions: HepG2 Attagene cis-factorial NF-kB reporter mRNA; actives raise or lower the signal
Procedure, shortened: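 DMSO served as negative control and baseline for bidirectional curve fitting. Transiently transfected HepG2 cells were dosed for 24 h, then reporter transcripts were measured by RT-PCR with capillary electrophoresis detection.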

[10] = ATG_NRF2_ARE_CIS: Attagene CIS-FACTORIAL HepG2 Assay for human Nuclear Factor Erythroid 2 Related Factor 2 (NFR2) response to Antioxidant Response Elements (ARE) (AID 2282992); conditions: HepG2 Attagene ARE/NRF2 reporter, transcription factor activity; actives raise or lower the signal;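 on AC50: reporter mRNA level measured by RT-PCR and capillary electrophoresis fluorescence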
Procedure, shortened: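 HepG2 cells transiently transfected with multiplexed cis-regulated reporter transcription units measure endogenous transcription factor activity. Reporter mRNA at 24 h is quantified by RT-PCR, fluorescent labelling and capillary electrophoresis, with bidirectional fitting relative to DMSO.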

[11] = ATG_Oct_MLP_CIS: Attagene CIS-FACTORIAL HepG2 Assay for human Octamer-Binding Transcription Factor (Oct) (AID 2282993); conditions: HepG2 Attagene cis-factorial Oct reporter, mRNA; actives raise or lower the signal
Procedure, shortened: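 HepG2 cells transiently transfected with cis-element-driven reporter transcription units (endogenous TF activity); 24 h compound exposure. Reporter mRNA quantified by RT-PCR, 6-FAM labelling, HpaI digestion and capillary electrophoresis; bidirectional fit versus DMSO baseline.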

[12] = BSK_3C_TissueFactor: BioMAP Diversity Plus: 3C Assay for Tissue Factor Biomarker Activity (AID 2282997); conditions: BioMAP 3C HUVEC, tissue factor biomarker readout; actives raise or lower the signal
Procedure, shortened: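 Endothelial monolayers (human umbilical vein, primary) are dosed, incubated 24 h, and assayed for Tissue Factor by ELISA; DMSO serves as negative control for bidirectional fitting.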

[13] = BSK_3C_uPAR: BioMAP Diversity Plus: 3C Assay for Urokinase-type plasminogen activator receptor (uPAR) Biomarker Activity (AID 2282998); conditions: BioMAP 3C HUVEC, uPAR biomarker ELISA; actives raise or lower the signal
Procedure, shortened: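 Primary human umbilical vein endothelial cells, 3C system; surface uPAR measured by ELISA 24 h after dosing. Cytotoxicity via SRB total protein in parallel cultures; bidirectional fit against DMSO.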

[14] = BSK_3C_VCAM1: BioMAP Diversity Plus: 3C Assay for Vascular cell adhesion molecule 1 (VCAM1) Biomarker Activity (AID 2282999); conditions: BioMAP 3C HUVEC, VCAM1 ELISA, cytokine-stimulated; actives raise or lower the signal
Procedure, shortened: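 Endothelial cells from human umbilical vein are treated with test chemical. At 24 h, VCAM-1 is measured by ELISA, and responses in either direction are fitted relative to DMSO.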

[15] = BSK_4H_Eotaxin3: BioMAP Diversity Plus: 4H Assay for Eotaxin 3 Biomarker Activity (AID 2283000); conditions: primary human endothelial cells (HUVEC); actives raise or lower the signal
Procedure, shortened: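 ELISA quantitation of CCL26 (Eotaxin-3) protein from chemically dosed human vascular endothelial cells at 24 h; increases and decreases both scored relative to DMSO-treated baseline.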

[16] = molecular target: Oxysterols receptor LXR-beta (Homo sapiens) (UniProt P55055); test: ATG_LXRb_TRANS: Attagene TRANS-FACTORIAL HepG2 Assay for human Liver X Receptor beta (LXRb) (AID 2282981; active means hit-call score of the fitted dose curve at least 0.9, where 1 is the maximum); conditions: HepG2 Attagene TRANS GAL4-LXRb reporter, mRNA
Procedure, shortened: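 Transient transfection HepG2 (multiplexed RTUs, GAL4-UAS); NR-Gal4 chimera; 24 h exposure; RNA → RT-PCR → 6-FAM primer extension → HpaI → CE; increase vs DMSO.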

[17] = ATG_M_06_TRANS: Attagene TRANS-FACTORIAL HepG2 Assay for M06 Transcription Factor (Internal Marker) (AID 2282983; active means hit-call score of the fitted dose curve at least 0.9, where 1 is the maximum;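 further: reporter transcript level by RT-PCR then capillary electrophoresis fluorescence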); conditions: HepG2 Attagene TRANS M06 internal marker reporter
Procedure, shortened: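 Internal-marker background readout from a multiplexed TRANS reporter system in HepG2; 24 h dosing; mRNA induction quantified by RT-PCR plus capillary electrophoresis fluorescence; DMSO as negative control and baseline.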

[18] = ATG_M_32_TRANS: Attagene TRANS-FACTORIAL HepG2 Assay for M32 Transcription Factor (Internal Marker) (AID 2282984; active means hit-call score of the fitted dose curve at least 0.9, where 1 is the maximum;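 further: transcript level of a background control reporter unit measured by RT-PCR and capillary electrophoresis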); conditions: HepG2 Attagene TRANS M32 internal marker reporter
Procedure, shortened: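 Measures reporter mRNA induction in human HepG2 liver cells after 24 h chemical treatment. Transcripts from transiently transfected GAL4-UAS reporter units are amplified, fluorescently labelled and sized by capillary electrophoresis; gain of signal relative to DMSO.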

[19] = molecular target: human Peroxisome Proliferator-activated Receptor alpha (PPARa), PPARA (gene 5465) (UniProt Q07869); test: ATG_PPARa_TRANS: Attagene TRANS-FACTORIAL HepG2 Assay for human Peroxisome Proliferator-activated Receptor alpha (PPARa) (AID 2283001; active means hit-call score of the fitted dose curve at least 0.9, where 1 is the maximum)
Procedure, shortened: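 Read-out is fluorescence of reporter cDNA fragments resolved by capillary electrophoresis after RT-PCR. Human HepG2 liver cells carried transfected PPARa-Gal4 chimera and GAL4-UAS reporter units, treated 24 h; activity scored as increase over DMSO.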

[20] = molecular target: Cellular tumor antigen p53 (Homo sapiens) (UniProt P04637); test: ATG_p53_CIS: Attagene CIS-FACTORIAL HepG2 Assay for human p53 Transcription Factor (AID 2282994); conditions: HepG2 p53 cis-element reporter, Attagene mRNA; actives raise or lower the signal
Procedure, shortened: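 HepG2 cells transiently transfected with multiplexed cis-regulated reporter transcription units read endogenous TF activity. After 24 h compound exposure, reporter mRNA was quantified by RT-PCR, fluorescent labelling, HpaI digestion and capillary electrophoresis; bidirectional fits versus DMSO baseline.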

Measured: AC50

Sequence of Nuclear receptor subfamily 4 group A member 2 (Homo sapiens) (P43354 whole entry, looked up, the tested form may be a part): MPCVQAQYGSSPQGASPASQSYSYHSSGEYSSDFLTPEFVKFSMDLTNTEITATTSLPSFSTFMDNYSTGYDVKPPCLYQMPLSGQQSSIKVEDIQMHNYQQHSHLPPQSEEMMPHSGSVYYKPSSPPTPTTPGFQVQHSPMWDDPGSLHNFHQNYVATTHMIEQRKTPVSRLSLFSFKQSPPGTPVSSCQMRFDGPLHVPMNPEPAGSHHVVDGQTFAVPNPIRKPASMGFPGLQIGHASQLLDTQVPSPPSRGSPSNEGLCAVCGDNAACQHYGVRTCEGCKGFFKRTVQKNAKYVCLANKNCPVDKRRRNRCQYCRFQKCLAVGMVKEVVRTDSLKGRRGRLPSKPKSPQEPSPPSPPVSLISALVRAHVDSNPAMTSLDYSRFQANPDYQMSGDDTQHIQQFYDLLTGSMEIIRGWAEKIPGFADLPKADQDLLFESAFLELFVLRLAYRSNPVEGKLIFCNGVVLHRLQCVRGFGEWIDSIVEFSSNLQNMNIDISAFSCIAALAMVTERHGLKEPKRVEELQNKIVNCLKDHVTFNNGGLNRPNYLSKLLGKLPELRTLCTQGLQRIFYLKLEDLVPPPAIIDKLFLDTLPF
Sequence of Myc proto-oncogene protein (Homo sapiens) (P01106 whole entry, looked up): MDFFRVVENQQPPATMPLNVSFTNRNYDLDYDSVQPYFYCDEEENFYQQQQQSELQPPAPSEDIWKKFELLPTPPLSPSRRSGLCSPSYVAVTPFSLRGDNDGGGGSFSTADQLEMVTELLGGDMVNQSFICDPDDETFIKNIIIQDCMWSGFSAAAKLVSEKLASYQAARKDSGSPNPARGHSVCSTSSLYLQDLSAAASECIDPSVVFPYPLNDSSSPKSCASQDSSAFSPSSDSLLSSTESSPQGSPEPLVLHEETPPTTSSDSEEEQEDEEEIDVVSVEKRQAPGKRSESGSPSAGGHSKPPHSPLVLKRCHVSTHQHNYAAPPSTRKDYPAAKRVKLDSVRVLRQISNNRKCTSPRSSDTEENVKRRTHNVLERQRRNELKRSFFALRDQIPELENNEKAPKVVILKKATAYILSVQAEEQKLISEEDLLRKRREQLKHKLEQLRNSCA
Sequence of human Peroxisome Proliferator-activated Receptor alpha (PPARa), PPARA (gene 5465) (Q07869 whole entry, looked up, the tested form may be a part): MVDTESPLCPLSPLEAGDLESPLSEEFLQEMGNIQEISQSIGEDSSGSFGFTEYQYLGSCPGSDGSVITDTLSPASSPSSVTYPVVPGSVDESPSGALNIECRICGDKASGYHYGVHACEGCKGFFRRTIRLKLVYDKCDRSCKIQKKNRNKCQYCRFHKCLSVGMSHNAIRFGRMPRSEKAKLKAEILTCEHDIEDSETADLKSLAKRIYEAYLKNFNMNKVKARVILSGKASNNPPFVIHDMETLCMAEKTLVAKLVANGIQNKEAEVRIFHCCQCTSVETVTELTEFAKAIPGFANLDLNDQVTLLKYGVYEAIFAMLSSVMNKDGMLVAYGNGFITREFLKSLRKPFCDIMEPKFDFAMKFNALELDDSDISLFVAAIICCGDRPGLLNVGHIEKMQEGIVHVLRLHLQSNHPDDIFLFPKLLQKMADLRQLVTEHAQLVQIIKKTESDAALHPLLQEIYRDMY
Sequence of Bile acid receptor (Homo sapiens) (Q96RI1 whole entry, looked up, the tested form may be a part): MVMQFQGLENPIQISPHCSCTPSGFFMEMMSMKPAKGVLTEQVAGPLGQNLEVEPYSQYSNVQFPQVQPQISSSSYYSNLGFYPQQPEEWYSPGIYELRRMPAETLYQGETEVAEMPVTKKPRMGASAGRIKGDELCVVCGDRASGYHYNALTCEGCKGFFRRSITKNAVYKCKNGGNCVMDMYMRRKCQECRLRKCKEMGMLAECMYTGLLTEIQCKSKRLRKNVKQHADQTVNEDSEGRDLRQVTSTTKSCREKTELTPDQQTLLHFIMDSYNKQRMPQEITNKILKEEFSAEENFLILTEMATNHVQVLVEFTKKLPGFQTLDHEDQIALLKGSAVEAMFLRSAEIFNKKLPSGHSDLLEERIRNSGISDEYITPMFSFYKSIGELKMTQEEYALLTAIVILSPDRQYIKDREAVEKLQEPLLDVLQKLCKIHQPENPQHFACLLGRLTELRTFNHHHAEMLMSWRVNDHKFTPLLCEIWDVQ
Sequence of Nuclear respiratory factor 1 (Homo sapiens) (Q16656 whole entry, looked up): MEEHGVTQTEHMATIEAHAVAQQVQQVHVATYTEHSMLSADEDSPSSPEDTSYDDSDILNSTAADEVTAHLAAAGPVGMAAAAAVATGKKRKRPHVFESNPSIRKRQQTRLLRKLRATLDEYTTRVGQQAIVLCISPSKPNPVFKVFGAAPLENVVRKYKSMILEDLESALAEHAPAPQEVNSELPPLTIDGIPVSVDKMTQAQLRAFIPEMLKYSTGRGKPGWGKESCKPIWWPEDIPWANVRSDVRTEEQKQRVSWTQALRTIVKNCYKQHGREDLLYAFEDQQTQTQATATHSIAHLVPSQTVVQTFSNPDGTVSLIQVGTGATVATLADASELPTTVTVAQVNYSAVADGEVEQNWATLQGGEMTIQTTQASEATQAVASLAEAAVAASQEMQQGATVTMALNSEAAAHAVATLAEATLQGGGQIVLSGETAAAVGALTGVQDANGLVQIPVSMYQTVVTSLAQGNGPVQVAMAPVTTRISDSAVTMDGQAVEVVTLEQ
Sequence of Oxysterols receptor LXR-beta (Homo sapiens) (P55055 whole entry, looked up, the tested form may be a part): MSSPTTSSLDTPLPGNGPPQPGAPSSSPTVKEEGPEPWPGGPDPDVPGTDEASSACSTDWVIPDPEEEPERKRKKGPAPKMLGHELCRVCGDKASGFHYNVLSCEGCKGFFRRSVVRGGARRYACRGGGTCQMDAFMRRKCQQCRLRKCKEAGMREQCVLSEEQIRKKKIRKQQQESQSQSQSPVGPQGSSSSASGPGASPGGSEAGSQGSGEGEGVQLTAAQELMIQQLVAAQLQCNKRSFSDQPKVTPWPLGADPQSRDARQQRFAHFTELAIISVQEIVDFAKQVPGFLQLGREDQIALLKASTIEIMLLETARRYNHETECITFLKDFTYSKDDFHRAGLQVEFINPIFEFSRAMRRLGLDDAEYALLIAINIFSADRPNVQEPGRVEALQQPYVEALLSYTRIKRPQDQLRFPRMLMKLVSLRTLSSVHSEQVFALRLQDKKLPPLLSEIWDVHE
Sequence of Transcriptional activator Myb (Homo sapiens) (P10242 whole entry, looked up): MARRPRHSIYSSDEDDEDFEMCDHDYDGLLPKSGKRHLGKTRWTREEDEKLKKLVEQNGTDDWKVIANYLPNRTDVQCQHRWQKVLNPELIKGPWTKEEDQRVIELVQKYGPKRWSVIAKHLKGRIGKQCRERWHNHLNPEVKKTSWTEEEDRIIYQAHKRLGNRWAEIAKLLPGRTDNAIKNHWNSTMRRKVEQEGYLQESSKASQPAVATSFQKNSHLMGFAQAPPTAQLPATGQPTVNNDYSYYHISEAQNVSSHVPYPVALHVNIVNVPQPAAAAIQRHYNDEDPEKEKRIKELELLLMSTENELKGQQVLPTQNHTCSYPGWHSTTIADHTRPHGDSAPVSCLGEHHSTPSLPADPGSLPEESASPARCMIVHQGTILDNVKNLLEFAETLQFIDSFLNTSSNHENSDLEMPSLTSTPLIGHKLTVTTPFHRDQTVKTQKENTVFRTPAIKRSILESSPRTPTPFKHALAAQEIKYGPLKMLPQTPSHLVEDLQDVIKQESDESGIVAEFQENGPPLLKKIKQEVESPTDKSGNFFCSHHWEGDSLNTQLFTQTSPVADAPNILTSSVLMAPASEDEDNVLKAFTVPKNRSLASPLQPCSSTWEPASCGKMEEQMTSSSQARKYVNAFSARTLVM
Sequence of Glucocorticoid receptor (Homo sapiens) (P04150 whole entry, looked up, the tested form may be a part): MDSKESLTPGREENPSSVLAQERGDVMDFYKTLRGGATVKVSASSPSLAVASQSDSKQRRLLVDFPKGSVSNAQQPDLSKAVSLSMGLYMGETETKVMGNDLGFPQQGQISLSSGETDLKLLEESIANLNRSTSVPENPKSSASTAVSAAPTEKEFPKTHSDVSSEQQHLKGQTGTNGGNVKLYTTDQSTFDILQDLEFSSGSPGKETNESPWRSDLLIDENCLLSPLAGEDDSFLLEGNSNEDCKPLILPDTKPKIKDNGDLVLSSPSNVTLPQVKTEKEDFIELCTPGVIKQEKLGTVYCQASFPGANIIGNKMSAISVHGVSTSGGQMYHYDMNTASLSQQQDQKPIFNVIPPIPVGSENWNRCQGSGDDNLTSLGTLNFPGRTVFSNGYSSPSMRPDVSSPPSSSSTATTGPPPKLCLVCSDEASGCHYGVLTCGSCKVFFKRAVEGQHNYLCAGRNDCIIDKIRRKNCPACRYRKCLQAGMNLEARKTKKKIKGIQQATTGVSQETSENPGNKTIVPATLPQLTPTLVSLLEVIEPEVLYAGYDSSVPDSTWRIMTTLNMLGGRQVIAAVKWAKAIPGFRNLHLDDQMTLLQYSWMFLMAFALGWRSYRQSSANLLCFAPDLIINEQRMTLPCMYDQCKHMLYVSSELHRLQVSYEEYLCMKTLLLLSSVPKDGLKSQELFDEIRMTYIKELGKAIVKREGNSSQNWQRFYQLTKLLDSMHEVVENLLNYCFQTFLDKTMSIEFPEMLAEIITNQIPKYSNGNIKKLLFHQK
Sequence of Hepatocyte nuclear factor 4-alpha (Homo sapiens) (P41235 whole entry, looked up, the tested form may be a part): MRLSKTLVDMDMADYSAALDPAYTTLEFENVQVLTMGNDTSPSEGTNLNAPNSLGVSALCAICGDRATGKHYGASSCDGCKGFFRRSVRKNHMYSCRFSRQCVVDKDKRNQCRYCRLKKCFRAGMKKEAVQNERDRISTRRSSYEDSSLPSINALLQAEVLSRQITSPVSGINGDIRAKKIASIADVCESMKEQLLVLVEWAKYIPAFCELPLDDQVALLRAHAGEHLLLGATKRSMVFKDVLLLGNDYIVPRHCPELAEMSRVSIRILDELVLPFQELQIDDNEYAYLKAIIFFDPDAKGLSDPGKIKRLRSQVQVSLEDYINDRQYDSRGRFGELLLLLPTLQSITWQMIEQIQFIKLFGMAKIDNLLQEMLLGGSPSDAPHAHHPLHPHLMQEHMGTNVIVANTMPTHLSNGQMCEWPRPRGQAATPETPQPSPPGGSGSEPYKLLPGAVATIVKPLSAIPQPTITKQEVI

COC(=O)CCCC(=O)OC
not listed: [16] | [17] | [18] | [19] | [20]
inactive: all other assays above

CN(C)CCCN1c2ccccc2Sc2ccc(Cl)cc21
active: [10] 11.1 µM | [11] 11.1 µM | [12] 5.43 µM | [13] 25.1 µM | [14] 36.8 µM | [15] 35.9 µM
not listed: [3] | [20]
inactive: all other assays above

CCCCCCCCCC[N+](C)(C)[O-]
not listed: [2] | [3] | [4] | [9] | [17] | [19] | [20]
inactive: all other assays above

C=CCCCCCCCCCCCC
not listed: [2] | [17] | [18] | [19] | [20]
inactive: all other assays above

CCc1nc(N)nc(N)c1-c1ccc(Cl)cc1
inactive: [1] | [2] | [5] | [7] | [12] | [13] | [14] | [15] | [19]
active: [6] 48.8 µM | [8] 166 µM | [10] 2.15 µM | [11] 138 µM

CCCCC(CC)COC(=O)CCCCCCCC(=O)OCC(CC)CCCC (configuration not stated)
not listed: [3] | [18] | [20]
inactive: all other assays above

NCCOCCOCCN
not listed: [2] | [3] | [17]
inactive: all other assays above
